# Assay results reported in the supplement of paper PMC6555819.
# Legend:
# Experiment in all cases: PBM binding z-score (relative to random genomic background probes); higher = stronger binding; sequences stand for … in GC…GCGATTGACAGCGTAGAATGAAGG
# [1] = system: FXR:RXRa (NR concentration 270 nM, RXRa partner concentration 90 nM)
# Procedure, shortened: (§1)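 Probes were double-stranded and carried 34-nt variable regions with direct-repeat seeds, single-nucleotide variants, half-site ablations and random human genomic background sequences, printed on custom Agilent 4×180K protein-binding microarrays. Arrays were incubated 1 h with ligand-free nuclear receptor dimers in PBS pH 7.4, 2% milk, 0.02% Triton X-100, 1 mM DTT, 0.2 mg/mL BSA and 0.4 mg/ml salmon testes DNA. Antibodies against each partner (one per run) detected binding, and scanned fluorescence was regression-normalized. Binding z-scores use the random background probes as reference.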
# [2] = system: LXRa:RXRa (NR concentration 270 nM, RXRa partner concentration 90 nM)
# Procedure, shortened: as §1
# [3] = system: LXRa homodimer (NR concentration 270 nM)
# Procedure, shortened: as §1
# [4] = system: LXRb:RXRa (NR concentration 270 nM, RXRa partner concentration 90 nM)
# Procedure, shortened: as §1
# [5] = system: LXRb homodimer (NR concentration 270 nM)
# Procedure, shortened: as §1
# [6] = system: PPARa:RXRa (NR concentration 270 nM, RXRa partner concentration 90 nM)
# Procedure, shortened: as §1
# [7] = system: PPARg:RXRa (NR concentration 180 nM, RXRa partner concentration 90 nM)
# Procedure, shortened: as §1
# [8] = system: PPARg:RXRa 270nM:90nM, anti-RXR (NR concentration 270 nM, RXRa partner concentration 90 nM)
# Procedure, shortened: as §1
# [9] = system: PPARg:RXRa 30nM:10nM, anti-RXR (NR concentration 30 nM, RXRa partner concentration 10 nM)
# Procedure, shortened: as §1
# [10] = system: PPARg:RXRa 90nM:30nM, anti-RXR (NR concentration 90 nM, RXRa partner concentration 30 nM)
# Procedure, shortened: as §1
# [11] = system: PPARg:RXRa DBDmut IVT, anti-RXR (DBD mutation: RXRa K156A/R161A, NR concentration 270 nM, RXRa partner concentration 90 nM)
# Procedure, shortened: as §1
# [12] = system: PPARg:RXRa IVT, anti-PPARg (NR concentration 270 nM, RXRa partner concentration 90 nM)
# Procedure, shortened: as §1
# [13] = system: PPARg DBDmut:RXRa IVT, anti-PPARg (DBD mutation: PPARg1 K132A/R137A, NR concentration 270 nM, RXRa partner concentration 90 nM)
# Procedure, shortened: as §1
# [14] = system: PPARg DBDmut IVT, anti-PPARg (DBD mutation: PPARg1 K132A/R137A, NR concentration 270 nM)
# Procedure, shortened: as §1
# [15] = system: PPARg homodimer (NR concentration 180 nM)
# Procedure, shortened: as §1
# [16] = system: PXR:RXRa (NR concentration 270 nM, RXRa partner concentration 90 nM)
# Procedure, shortened: as §1
# [17] = system: PXR homodimer (NR concentration 270 nM)
# Procedure, shortened: as §1
# [18] = system: RARa:RXR (NR concentration 270 nM, RXRa partner concentration 90 nM)
# Procedure, shortened: as §1
# [19] = system: RARa homodimer (NR concentration 270 nM)
# Procedure, shortened: as §1
# [20] = system: RARb:RXRa (NR concentration 270 nM, RXRa partner concentration 90 nM)
# Procedure, shortened: as §1
Sequence,PBM binding z-score [1],PBM binding z-score [2],PBM binding z-score [3],PBM binding z-score [4],PBM binding z-score [5],PBM binding z-score [6],PBM binding z-score [7],PBM binding z-score [8],PBM binding z-score [9],PBM binding z-score [10],PBM binding z-score [11],PBM binding z-score [12],PBM binding z-score [13],PBM binding z-score [14],PBM binding z-score [15],PBM binding z-score [16],PBM binding z-score [17],PBM binding z-score [18],PBM binding z-score [19],PBM binding z-score [20]
TCTGCTAGGTCCACGATGGTCAGCTAATCTGCTA,-0.34,-0.399,-0.522,-0.79,-0.988,-0.24,-0.332,0.324,1.16,0.768,0.568,-0.114,-0.95,-0.628,-0.907,-0.483,-1.23,-0.477,-1.27,0.204
TCTAGCAGGCCAGAGGCTCACTCAAGAGGTACGG,-1.6,-1.07,-0.954,-0.966,-1.81,-0.344,0.578,1.01,1.38,1.21,0.411,-0.442,-1.19,-2.42,-1.71,-0.83,-1.3,-0.758,-1.3,-0.419
CCGACTGGGGCATAAGGTTACCGTAAGCCAGCCC,0.834,0.933,-0.596,0.83,-1.46,2.03,2.33,3.5,1.26,3.13,3.14,3.4,-0.802,-1.39,0.271,0.55,-0.911,1.66,-0.61,1.98
GGAACGAGGGCATTCGAGTGGATAGCATGGCGAT,0.825,0.32,-0.525,-0.0544,-0.833,1.13,0.858,0.594,-0.34,-0.0101,2.7,1.91,0.297,-0.551,-0.225,0.6,-0.278,0.17,-0.0575,1.74
CGTCAAAGTTCGACTAAGGTAACGTAAAGCACGC,1.87,1.33,0.0441,1.16,0.121,1.88,1.33,2.15,0.439,1.37,0.0158,0.996,-0.0779,-0.2,1,2.49,0.543,1.92,0.582,2.49
ATACCGAGGTGATCGTGAGGTCGTTGATACTAAC,1.95,1.69,0.52,1.59,-0.183,1.83,0.57,0.574,-0.146,0.356,0.567,1.31,0.104,1,0.847,3.62,1.35,2.39,-0.522,1.4
CGTCCAAGGTCAATGCTAGGTCAGTAAAAGCATT,6.68,5.2,2.38,4.32,0.868,5.23,4.37,4.46,1.9,3.08,3.36,4.08,0.0708,-0.363,5.6,4.82,1.32,6.12,1.53,5.32
TCTTGTAGATCAATAGAGGTTAAGAACGTGCGCT,0.948,2.59,0.355,1.46,-0.115,1.92,0.397,1.66,2.84,2.58,1.69,1.17,0.658,1.03,0.496,1.51,0.111,1.83,0.544,0.956
TTAGCAAGGTGAAGGTCGTTGATCCCTCTGTAGA,1.98,1.6,-0.45,0.97,-0.841,2.38,1.94,3.32,1.18,2.64,0.732,2.79,-0.57,-0.963,0.358,1.19,-0.023,1.51,-0.525,2.03
ACACCAAGGTGATCGTGAGGTCGTTGATACTAAC,1.59,1.28,0.495,1.38,-0.254,1.62,0.514,0.34,-0.275,0.0177,0.605,1.04,-0.599,0.153,0.72,2.98,1.07,2.18,0.0851,1.47
CGTCCAAGGTCAATGCTAGGGCAGTGAAAGCATT,6.49,4.8,0.528,3.57,0.446,5.03,3.68,4.65,1.05,3.08,2.64,3.52,0.232,-0.81,2.06,3.68,0.492,4.3,-0.245,5.2
TCAGACAGGTGAAGGTGACTCAGGTACGCAGTCG,0.795,0.409,-0.133,0.864,0.128,1.58,0.781,2.13,3.51,2.83,2.42,1.7,0.953,0.0936,0.74,0.711,0.325,0.812,-0.0576,1.62
TCGAGTAGGTGACCAATGGGGCATTCAGCTTTCT,-0.0525,-0.335,-0.709,-0.15,-1.02,0.875,0.524,1.12,1.01,0.794,4.22,3.6,-0.451,-1.19,-0.701,-0.233,-1.05,-0.0879,-1.72,0.567
CTCGAAAGTTCGGTTGAGGTGAGTATACGGATAA,0.279,0.2,-0.166,0.297,-0.341,0.506,-0.114,0.109,-0.0109,0.125,-0.462,0.288,-0.142,0.0612,0.083,1.14,0.236,1.8,-0.11,1.55
